The values below come from PubChem BioAssay (NCI).

Compounds without any hit were thinned out: in the full panel of roughly 83,000, 20% have a hit.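 Single-dose data. Exposure time 48 hours. Values below 10 considered active.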 Values without a mark were called inactive. Active and inactive are the calls of the source.

What all share (test): NCI-60 one-dose screen, 48 h (100 = growth as untreated, 0 = no growth, -100 = all killed)
What all share (settings): 10 µM unless noted

The subject of test [1] is NCI-H23 lung.
Test [2] has as its system NCI-H226 lung.
Test [3] relates to NCI-H322M lung.
Test [4] has as its system HOP-62 NSCLC.
Test [5] has as its system NCI-H460 lung.
For test [6], the system named is HOP-92 NSCLC.
For test [7], the system named is NCI-H522 lung.
The test system of test [8] is A549/ATCC NSCLC.
Test [9] has as its system 786-0 renal.
The test system of test [10] is COLO 205 colon.
Test [11] deals with DU-145 prostate.
For test [12], the system named is K-562 leukemia.
Test [13] deals with MALME-3M melanoma.
Test [14] concerns MDA-MB-231 breast.
Test [15] concerns RXF 393 renal.
For test [16], the system named is SF-268 CNS.
The test system of test [17] is SF-295 CNS.
Test [18] deals with SF-539 CNS.
For test [19], the system named is UACC-257 melanoma.
Test [20] concerns M14 melanoma.

Take `Cc1ccc(S(=O)(=O)N(CCn2ccnc2[N+](=O)[O-])CCn2ccnc2[N+](=O)[O-])cc1`: the growth was 104% in test [1]; 100% in [2]; 107% in test [3]; 108% in test [4]; 109% in [5]; 106% in test [6]. Besides, the growth in test [7] is 91.5%; in test [8], 102%; in test [9], 101%; in test [10], 111%; in [11] it was 106%; in test [12] it was 95.7%. Also, the growth in [13] is 111%; in test [14], 104%; in test [15], 84.3%; in test [16], 111%; in test [17] it was 109%; in [18], 97.6%. The growth in test [19] was 108%; in [20], 97.6%.

`COc1ccc(C(=O)c2cc(C(C)=O)c3c(C)cc(C)cn23)cc1`: the growth in test [1] was 47.7%; in [2], 44.4%; in test [3], 76.8%; in test [4], 34.5%; in test [5], 45.4%; in test [6], 46.8%. For the same compound, the growth is 2.3% (active) in test [7]; 45.3% in test [8]; 45.4% in test [9]; 92.7% in test [10]; 66.9% in [11]; 86.4% in [12]. The growth was 72.1% in test [13]; 75.3% in test [14]; 8.06% (active) in [15]; 23.5% in [16]; 31% in test [17]; 23.8% in test [18]. Moreover, the growth in test [19] was 79.2%; in [20], 84.9%.

For `O=C1/C(=C/c2cnc(-c3ccccc3)s2)SC(=S)N1Cc1ccc2c(c1)OCO2`, the growth in test [1] was 47.1%; in [2], 75.6%; in test [3] it was 92.2%; in test [4] it was 12.2%; in [5] it was 97.2%; in test [6], 48.6%. The growth is 47.5% in test [7]; 101% in test [8]; 31.2% in test [9]; 125% in test [10]; 86% in test [11]; 42.1% in test [12]. Besides, the growth in test [13] was 70.2%; in [14], 76.9%; in [15], 10.5%; in test [16], 44.6%; in test [17], 9.27% (active); in [18] it was 23.3%. For the same compound, the growth in test [19] is 108%; in [20], 107%.

With `COc1cc(/C=C/C(=O)c2cnn(-c3cc(=O)[nH]c4ccccc34)c2C)cc(OC)c1OC`, the growth was 3.65% (active) in [1]; 21.9% in [2]; 12.8% in test [3]; -1.9% (active) in [4]; 7.98% (active) in [5]; 23.3% in [6]. For the same compound, the growth is -18.1% (active) in test [7]; 7.4% (active) in test [8]; 18.2% in [9]; 4.15% (active) in test [10]; 24.9% in test [11]; 3.19% (active) in test [12]. Besides, the growth in [13] was 38.2%; in [14] it was 5.84% (active); in [15], -6.88% (active); in test [16], 32.2%; in [17], 14.5%; in [18] it was -48% (active). For the same compound, the growth in test [19] was 43.3%; in test [20], 19.5%.

On to `COc1cc(CNC(=O)C[C@H](C)CCC=C(C)C)ccc1OCc1cn(-c2ccc(Cl)cc2Cl)nn1`, for which the growth in test [1] was 56.6%; in test [2] it was 66.4%; in [3], 95.2%; in [4], 11.3%; in [5], 75.1%; in [6] it was -3.27% (active). In addition, the growth in test [7] was 55.4%; in [8], 59.4%; in test [9], 38.9%; in test [10], 105%; in test [11], 90.5%; in test [12], 81.4%. In addition, the growth in test [13] was 79.3%; in [14], 59.7%; in [15], 14.1%; in test [16], 52.3%; in test [17], 41.8%; in test [18] it was 66.9%. The growth in [19] was 92%; in test [20] it was 102%.

In the case of `Cc1ccc2nc(COc3ccc(C(=O)NNC(=O)Nc4ccc(Cl)c(C(F)(F)F)c4)cc3)[nH]c2c1`, the growth was 25.9% in [1]; 54.2% in test [2]; 22.3% in test [3]; 6.46% (active) in test [4]; 32.8% in [5]; -22.6% (active) in test [6]. Besides, the growth was 41% in test [7]; 17.1% in test [8]; 50.1% in test [9]; 84.1% in test [10]; 59.3% in [11]; 20.8% in test [12]. Also, the growth in test [13] was -48.5% (active); in test [14] it was 3.89% (active); in test [15], 50.2%; in [16], 40.1%; in test [17], 63%; in [18], -10.6% (active). For the same compound, the growth in test [19] was -17.4% (active); in [20], 27.7%.

Consider `C=CCn1c(O)c(N=Nc2nc(-c3cc4ccccc4oc3=O)cs2)c2ccccc21`, for which the growth in [1] is 35.4%; in test [2] it was 74.2%; in [3], 101%; in test [4], 80.8%; in test [5], 18.3%; in test [6], 85%. Further, the growth is 58.3% in [7]; 24.7% in test [8]; 47.3% in test [9]; 18.1% in [10]; 74.1% in test [11]; 107% in test [12]. The growth in [13] is 104%; in [14] it was -24.9% (active); in test [15] it was -4.94% (active); in [16], 42.1%; in test [17], 54.6%; in [18], 83.7%. Further, the growth in test [19] was 101%; in [20], 70.9%.
